In PubChem BioAssay:
The source made the active and inactive calls. The rule behind the calls is not given here.

Assay: hESC survival regulators, cell-based (AID 493140);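 note: cells exposed to compounds for four days before counting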
Details: human embryonic stem cell survival screen; active compounds read high
In the case of `CCCCC/C=C\C=C\[C@@H](O)C/C=C\C/C=C\CCCC(=O)O`, the survival is reported as 81.2 (inactive).
With `CNC1C(O)C2O[C@H](OC3C(N)C[C@@H](N)C(O)[C@H]3O)C(N)C[C@H]2O[C@@H]1O[C@H]1OC(CO)[C@@H](N)[C@H](O)C1O` (stereo partly drawn) the survival was 10.6 (inactive).
With `N#CC(C#N)=C(N)/C(C#N)=C/c1cc(O)c(O)c(O)c1` the survival was 82.2 (inactive).
With `CCCCC/C=C\C\C=C/C=C/C=C/[C@@H](O)[C@@H](O)CCCC(=O)O` the survival was 116 (inactive).
With `C[C@@]1(O)CCOC(=O)C1` the survival was 4.42 (inactive).
With `CCCCC[C@H](O)/C=C/[C@H]1OC(O)C[C@H](O)[C@@H]1C/C=C\CC(=O)O` (stereo partly drawn) the survival was 117 (inactive).
With `CCCCCC[C@@H](O)C/C=C\CCCCCCCC(=O)O` the survival was 85.1 (inactive).
In the case of `O=C(O)CCC/C=C\C/C=C\C=C\[C@@H](O)C/C=C\CCCCCO`, the survival is reported as 89.3 (inactive).
In the case of `CCCCCC(O)/C=C/C=C\CCCCCCCC(=O)O` (stereo not drawn), the survival is reported as 49.5 (inactive).
With `CN(C)CCCO[C@H]1[C@@H](C(O)CO)OC2OC(C)(C)O[C@H]21` (stereo partly drawn) the survival was 7.5 (inactive).
In the case of `O=c1[nH]c(=O)n([C@H]2C[C@@H](O)[C@@H](CO)O2)cc1C(F)(F)F`, the survival is reported as 0.583 (inactive).
For `CCCCC/C=C\C/C=C\C[C@H](O)/C=C/C=C\CCCC(=O)O`, the survival was 91.5 (inactive).
In the case of `CCNC1CC(N)C(OC2OC(CN)=CCC2N)C(O)C1OC1OCC(C)(O)C(NC)C1O` (stereo not drawn), the survival is reported as 17.9 (inactive).
In the case of `CCCCC/C=C\C/C=C\C/C=C\C=C\C(O)CCCC(=O)O` (stereo not drawn), the survival is reported as 122 (inactive).
With `Cn1cnc2nc(NCCO)nc(NCc3ccccc3)c21` the survival was 111 (inactive).
With `CCCCC[C@H](O)/C=C/[C@@H]1[C@@H](CC(=O)CCC(=O)O)[C@@H](O)C[C@H]1O` the survival was 104 (inactive).
With `CCCCC/C=C\C\C=C/C=C/C=C/[C@@H](SCC(N)C(=O)NCC(=O)O)[C@@H](O)CCCC(=O)O` (stereo partly drawn) the survival was 109 (inactive).
In the case of `CCCCC/C=C\C[C@@H](O)/C=C/C=C\CCC(=O)O`, the survival is reported as 67.7 (inactive).
With `CCCCC/C=C\C/C=C\C=C\[C@@H](O)C/C=C\CCCC(=O)O` the survival was 129 (inactive).
In the case of `CCCCC/C=C\C=C\C(O)CCCCCCCC(=O)O` (stereo not drawn), the survival is reported as 83.9 (inactive).
For `CCCCC[C@H](O)/C=C/[C@H]1OC(=O)C[C@H](O)[C@@H]1C/C=C\CCCC(=O)O`, the survival was 110 (inactive).
In the case of `NCC1OC(O[C@@H]2C(O)[C@H](OC3C(O)C(N)CC(N)C3OC3OC(CO)C(O)C(O)C3N)O[C@@H]2CO)C(N)C(O)C1O` (stereo partly drawn), the survival is reported as 5.75 (inactive).
For `CC/C=C\C[C@H](O)/C=C/C=C\C/C=C\C/C=C\CCCC(=O)O`, the survival was 122 (inactive).
In the case of `CCCCC[C@H](O)/C=C/C=C\C/C=C\CCCCCCC(=O)O`, the survival is reported as 102 (inactive).
In the case of `CCCCC/C=C\C\C=C/C=C/C=C/[C@@H](SCC(N)C(=O)O)[C@@H](O)CCCC(=O)O` (stereo partly drawn), the survival is reported as 107 (inactive).
In the case of `CCC(C(=O)C(C)C(O)C(C)CCc1ccc(C)c(O)c1C(=O)O)[C@H]1O[C@](CC)([C@H]2CC[C@](O)(CC)[C@H](C)O2)C[C@@H]1C` (stereo partly drawn), the survival is reported as 24.1 (inactive).
For `CCCCC[C@H](O)/C=C/C=C\C/C=C\CCCCC(=O)O`, the survival was 67.2 (inactive).
In the case of `CCCCC[C@H](O)/C=C/C=C/C=C/[C@H](O)C/C=C\CCCC(=O)O`, the survival is reported as 107 (inactive).
